Measurements reported in PubChem BioAssay AID1903 (Southern Research Specialized Biocontainment Screening …, 2009).
Among all 310,000 compounds or so, about 1,200 (0.39%) were called active. No rule for the calls is given here. A selection follows. Measured potencies and affinities stand elsewhere.

Each molecule was assayed against Large T antigen (Simian virus 40) (UniProt P03070) (assay: SV40 large T antigen inhibitors, biochemical (AID 1903)). Conditions: SV40 large T antigen ATPase/helicase inhibition assay; at 20 µM; active compounds read high.
Large T antigen (Simian virus 40), sequence (P03070 whole entry, looked up): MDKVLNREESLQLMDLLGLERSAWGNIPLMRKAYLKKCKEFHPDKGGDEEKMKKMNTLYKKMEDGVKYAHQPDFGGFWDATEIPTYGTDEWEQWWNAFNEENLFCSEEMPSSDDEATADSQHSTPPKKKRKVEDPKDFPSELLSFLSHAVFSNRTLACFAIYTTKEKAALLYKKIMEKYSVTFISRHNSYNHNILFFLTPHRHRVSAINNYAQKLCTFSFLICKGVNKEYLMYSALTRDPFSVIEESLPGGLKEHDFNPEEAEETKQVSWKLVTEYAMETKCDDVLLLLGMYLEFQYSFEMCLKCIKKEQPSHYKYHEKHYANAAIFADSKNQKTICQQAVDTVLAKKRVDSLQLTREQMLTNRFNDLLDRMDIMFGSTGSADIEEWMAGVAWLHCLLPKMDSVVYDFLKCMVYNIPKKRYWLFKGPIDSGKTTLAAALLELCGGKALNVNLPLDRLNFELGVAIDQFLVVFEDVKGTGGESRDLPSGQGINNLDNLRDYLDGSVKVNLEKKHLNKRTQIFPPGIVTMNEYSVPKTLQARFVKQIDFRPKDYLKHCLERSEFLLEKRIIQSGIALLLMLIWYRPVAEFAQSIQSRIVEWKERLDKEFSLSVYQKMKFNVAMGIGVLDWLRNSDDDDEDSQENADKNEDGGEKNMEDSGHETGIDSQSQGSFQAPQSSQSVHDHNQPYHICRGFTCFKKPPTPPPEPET

inhibition, inactive:
O=c1cc(CN2CCOCC2)c2ccc(O)c(O)c2o1 31.2%
Cc1c(O)ccc2c(CN3CCN(Cc4ccccc4)CC3)cc(=O)oc12 20.2%
COc1ccc(OC)c(C(=O)c2coc3ccc(O)c(CN(C)C)c23)c1 7.95%
CCCc1cc(N2CCN(C(=O)c3ccco3)CC2)n2c(nc3ccccc32)c1C#N 14.7%
Cc1ccc(S(=O)(=O)Nc2ccc(N3CCN(C)CC3)nc2)cc1 15.7%
COc1ccc2c(OC)c3ccoc3nc2c1OC 6.26%
COc1cc2nc3occc3c(OC)c2cc1OC 19.9%
CCn1nc(C)c(CN2CCCCC2C(=O)Nc2ccc(Oc3cccnc3)cc2)c1C (stereo unspecified) 13.5%
CC(Oc1ccc2ccc(=O)oc2c1)C(=O)N1CCOCC1 (stereo unspecified) 29.2%
O=Nc1c(O)[nH]c2ccc(F)cc12 3.33%
Cc1ccc2[nH]c(O)c(N=O)c2c1 1.83%
Cn1c(=O)c2sccc2n2c(CCCC(=O)N3CCCCC3)nnc12 7.77%
CN1C(=O)N(C)c2ccc(C=O)c3cccc1c23 1.16%
CN1c2cccc3cccc(c23)N(C)C1(C)C 23%
COc1ccc(NC(=O)CCN2CCN(S(=O)(=O)c3ccc(OC)cc3)CC2)cc1 6.07%
O=C(CCN1CCN(c2ccccn2)CC1)Nc1ccc(F)cc1 2.77%
COc1ccc(NC(=O)CCN2CCN(S(=O)(=O)c3ccc(C(C)C)cc3)CC2)cc1 14.9%
COc1ccc(NC(=O)c2ccc(N3CCOCC3)nc2)cc1 6.11%
Cc1ccc(C(=O)Nc2ccc(N3CCOCC3)nc2)cc1 1.46%
CC(=O)Nc1ccc(NC(=O)CN2CCN(c3ccccn3)CC2)cc1 0.46%
CCN(CC)CCn1c2c(c(SCC(=O)Nc3ccc4c(c3)OCO4)nc1=O)CCC2 8.82%
O=C(O)C1=C[C@H](c2ccc3c(c2)OCO3)C[C@H](OCc2ccc(CO)cc2)O1 9.17%
COc1ccccc1-c1cc(C(F)(F)F)nc(S(=O)(=O)CCCC(=O)NCc2ccc(F)cc2)n1 23.6%
CCOc1ccc(C(=O)CCc2nc3ccccc3s2)cc1 17.3%
CCOC(=O)/C(C#N)=C/c1c(N2CCN(c3ccccc3)CC2)nc2c(C)cccn2c1=O 2.5%
COc1cc(Cl)c(C)cc1Nc1ncccn1 5.51%
CCCCCNC(=O)Cn1c(=O)c2c(ncn2CC(C)C)n(Cc2ccccc2)c1=O 9.03%
O=C(CSc1nnc(NC(=O)c2c(F)cccc2F)s1)NCc1ccccc1 9.61%
COCCn1c(=O)[nH]c2cc(C(=O)NCCN3CCN(c4ccccc4)CC3)ccc2c1=O 0.98%
O=S(=O)(NC1=NCCCCC1)c1ccc2ccccc2c1 7.96%
O=S(=O)(Nc1nc2c(s1)CCCC2)c1ccc2ccccc2c1 21.8%
CCc1ccc(C(=O)OCC(=O)Nc2cccc(S(=O)(=O)NC3=NCCCCC3)c2)cc1 23%
Nc1nc2cc(S(=O)(=O)NC3=NCCCCC3)ccc2s1 37.1%
CC1CC(=O)C2=C(C1)Nc1ccccc1N(C(=O)COc1ccccc1)C2c1ccco1 (stereo unspecified) 5.78%
CCN(CC)Cc1c(O)ccc2c(=O)c(Oc3ccccc3OC)c(C)oc12 13.5%
Cc1c(-c2ccc(F)cc2)[n+](=O)c(-c2ccc(F)cc2)c(C)n1[O-] 17.5%
CC(C)(C)c1ccc(C(=O)NNC(=S)NCc2ccco2)cc1 12.7%
c1ccc(-c2nc3ccccn3c2NC2CCCC2)nc1 35%
Cc1ccccc1Nc1c(-c2cccnc2)nc2ccccn12 11.7%
Cc1ccc2nc(-c3ccccn3)c(Nc3ccccc3C)n2c1 16.6%
Cc1ccc2nc(-c3ccncc3)c(NC3CCCC3)n2c1 11.4%
CCCCCCC(=O)Oc1cccc(N2C(=O)C3CCCCC3C2=O)c1 (stereo unspecified) 4.91%
CCOC(=O)N1CCN(S(=O)(=O)c2ccc(OCC(=O)OC)c(Cl)c2)CC1 -13.8%
N#C/C(=C\c1ccc2c(c1)OCO2)C(=O)NCc1ccco1 6.96%
CC(c1ccccc1)N1CCC(CNC(=S)Nc2cccc(Cl)c2)C1 (stereo unspecified) 16.7%
C[C@@H]1O[C@@H](OC[C@H]2O[C@@H](Oc3c(-c4ccc(O)cc4)oc4cc(O)cc(O)c4c3=O)[C@H](O)[C@@H](O)[C@@H]2O)[C@H](O)[C@H](O)[C@H]1O 10%
CC1OC(OC2C(Oc3c(-c4ccc(O)cc4)oc4cc(O)cc(O)c4c3=O)OC(COC3O[C@@H](C)[C@H](O)[C@@H](O)C3O)C(O)C2O)C(O)C(O)C1O (stereo partly specified) 3.2%
O=c1c(O[C@@H]2O[C@H](CO)[C@H](O)[C@H](O)[C@H]2O)c(-c2ccc(O)c(O)c2)oc2cc(O)cc(O)c12 -2.68%
O=c1c(O[C@@H]2O[C@H](CO)[C@@H](O)[C@H](O)[C@H]2O)c(-c2ccc(O)c(O)c2)oc2cc(O)cc(O)c12 2.85%
O=c1c(OC2OC(CO)C(O)C(O)C2OC2OC(CO)C(O)C(O)C2OC2OC(CO)C(O)C(O)C2O)c(-c2ccc(O)c(O)c2)oc2cc(O)cc(O)c12 (stereo unspecified) 7.41%
C[C@@H]1O[C@@H](OC[C@H]2O[C@@H](Oc3c(-c4ccc(O)c(O)c4)oc4cc(O)cc(O)c4c3=O)[C@H](O)[C@@H](O)[C@@H]2O)[C@H](O)[C@H](O)[C@H]1O 5.24%
CC(=O)N/C(=C\c1ccc(F)cc1)C(=O)NC(C(=O)O)C(C)C (stereo unspecified) 0.16%
O=c1cc(O)nc(SCc2ccccc2)n1-c1ccc(Cl)cc1 7.14%
COc1ccc(NC(=O)CC2SC(=NCc3ccccc3OC)NC2=O)cc1 (stereo unspecified) 0.11%
COc1ccc(NC(=O)CSc2nnc(CC(=O)Nc3ccc(F)cc3)n2C)cc1 6.25%
O=C(COC(=O)C1CCCN1C(=O)C12CC3CC(CC(C3)C1)C2)c1ccc(Br)cc1 (stereo unspecified) 3.8%
Cc1occc1C(=O)N1CCCC(N2CCN(c3ccccc3F)CC2)C1 (stereo unspecified) 7.6%
O=C(NCC1CC1)[C@]1(C(F)(F)F)C[C@H](CCC2CCCCC2)CCCO1 2.31%
Fc1ccc(-c2nnc(CSc3nnc4ccccn34)o2)cc1 14.8%
O=c1c(-c2ccc(O)cc2)coc2c(C3O[C@H](CO)[C@@H](O)[C@H](O)[C@H]3O)c(O)ccc12 (stereo partly specified) 24.2%
CC(=O)Cc1cc(=O)c2c(C)cc(O)c(C3OC(CO)C(O)C(O)C3O)c2o1 (stereo unspecified) 5.68%
O=c1cc(-c2ccc(O)cc2)oc2c(C3O[C@H](CO)[C@@H](O)[C@H](O)[C@H]3O)c(O)cc(O)c12 (stereo partly specified) 26%
O=c1cc(-c2ccc(O)cc2)oc2c([C@@H]3O[C@H](CO)[C@@H](O)[C@H](O)[C@H]3O)c(O)c([C@@H]3O[C@H](CO)[C@@H](O)[C@H](O)[C@H]3O)c(O)c12 7.48%
O=c1cc(-c2ccc(O)cc2)oc2cc(O[C@@H]3O[C@H](CO)[C@@H](O)[C@H](O)[C@H]3O[C@@H]3OC[C@](O)(CO)[C@H]3O)cc(O)c12 8.96%
COc1c(O)cc2c(c1O)C1OC(CO)C(O)C(O)C1OC2=O (stereo unspecified) 2.96%
O=c1cc(-c2ccc(O)cc2)oc2c(C3OCC(O)C(O)C3O)c(O)c(C3OC(CO)C(O)C(O)C3O)c(O)c12 (stereo unspecified) 45.1%
O=C(O)C1OC(Oc2cc3oc(-c4ccccc4)cc(=O)c3c(O)c2O)C(O)C(O)C1O (stereo unspecified) 17.2%
CC(O)CNCCOc1ccccc1-c1ccccc1 (stereo unspecified) 8.76%
CCOC(=O)CN1C(=O)NC(C)(c2ccc(OC(F)F)cc2)C1=O (stereo unspecified) 11.6%
CCC1(C)N=c2c(c(=O)n(C)c(=O)n2C)=NO1 (stereo unspecified) 2.8%
CC(C)CN1C(=O)NC2(CCCc3ccccc32)C1=O (stereo unspecified) 25%
COc1ccc(/C=C(/NC(=O)c2ccc(C)cc2)C(=O)NCC2CCCO2)cc1 (stereo unspecified) 9.41%
CCOC(=O)Nc1nc(-c2ccccc2)c(C(=O)c2ccccc2)s1 10%
c1ccc(C2[C@H]3CN(Cc4cccnc4)[C@H](c4ccccc4)C34CC2(c2cccnc2)C4)cc1 (stereo partly specified) 5.83%
CCOC(=O)CSc1ncnc2c1cnn2-c1ccc(Cl)cc1 2.59%
COC(=O)c1nn(-c2ccccc2)c(Cl)c1/C=N/OCc1c(Cl)cccc1Cl 6.28%
COc1cc2c(cc1OC)CN(Cc1ccccc1)CC2 4.34%
COc1cc2c(cc1OC)CC(=O)N(C)CC2 -0.375%
COc1cc(NC(=O)CN2CCCCC2C)c(C)cc1[N+](=O)[O-] (stereo unspecified) -0.94%
Nn1c(SCC(=O)NC(=O)NCc2ccco2)nnc1-c1ccc(OC(F)F)cc1 19.9%
Cc1ccc(Nc2n[nH]c(C)c2[N+](=O)[O-])cc1 -4.15%
Cc1ccc(Nc2n[nH]c(C)c2[N+](=O)[O-])cc1C 4.58%
O=C(NC1CCN(C(=O)Nc2ccc(F)cc2)CC1)c1ccc(F)cc1 -6.41%
O=C(O)c1cc(S(=O)(=O)O)ccc1O -2.3%
CC1=C/C(=C(\c2ccc(O)c(C)c2)c2ccccc2S(=O)(=O)O)C=CC1=O 1.87%
O=C(NCC(c1cccs1)N1CCOCC1)c1ccc(Cl)cc1 (stereo unspecified) 20.7%
